# Where two headings read alike, the source gives them in different places.
# Assays:
# TNK1 = settings: read-out: apparent Kd, n = 1
# TTK = settings: read-out: apparent Kd, n = 1
# [1] = compound concentrations:100 nM and 1000 nM (sheet 'Lestaurtinib' of Supplementary Table 1),run:Lestaurtinib_02437_R3,Plate:MR007
# [2] = compound concentrations:100 nM and 1000 nM (sheet 'Lestaurtinib' of Supplementary Table 1),run:Lestaurtinib_02438_R2,Plate:MR008
# [3] = compound concentrations:100 nM and 1000 nM (sheet 'Lestaurtinib' of Supplementary Table 1),run:Lestaurtinib_02496_R2,Plate:MR013
# [4] = compound concentrations:100 nM and 1000 nM (sheet 'Lestaurtinib' of Supplementary Table 1),run:Lestaurtinib_02566_R1,Plate:MR014
# [5] = compound concentrations:100 nM and 1000 nM (sheet 'Lestaurtinib' of Supplementary Table 1),run:Lestaurtinib_02566_R2,Plate:MR014
# [6] = compound concentrations:100 nM and 1000 nM (sheet 'Lestaurtinib' of Supplementary Table 1),run:Lestaurtinib_02566_R3,Plate:MR014
# [7] = compound concentrations:100 nM and 1000 nM (sheet 'Lestaurtinib' of Supplementary Table 1),run:Lestaurtinib_02572_R2,Plate:MR015
# [8] = compound concentrations:100 nM and 1000 nM (sheet 'Lestaurtinib' of Supplementary Table 1),run:Lestaurtinib_02577_R3,Plate:MR016
# [9] = compound concentrations:100 nM and 1000 nM (sheet 'Lestaurtinib' of Supplementary Table 1),run:Lestaurtinib_02606_R3,Plate:MR019
# [10] = compound concentrations:100 nM and 1000 nM (sheet 'Lestaurtinib' of Supplementary Table 1),run:Lestaurtinib_02624_R1,Plate:MR020
# [11] = compound concentrations:100 nM and 1000 nM (sheet 'Lestaurtinib' of Supplementary Table 1),run:Lestaurtinib_02624_R3,Plate:MR020
# [12] = compound concentrations:100 nM and 1000 nM (sheet 'Lestaurtinib' of Supplementary Table 1),run:Lestaurtinib_02724_R1,Plate:MR021
# [13] = compound concentrations:100 nM and 1000 nM (sheet 'Lestaurtinib' of Supplementary Table 1),run:Lestaurtinib_02748_R2,Plate:MR024
# [14] = compound concentrations:100 nM and 1000 nM (sheet 'Lestaurtinib' of Supplementary Table 1),run:Lestaurtinib_02752_R2,Plate:MR025
# [15] = compound concentrations:100 nM and 1000 nM (sheet 'Lestaurtinib' of Supplementary Table 1),run:Lestaurtinib_02765_R2,Plate:MR026
# [16] = compound concentrations:100 nM and 1000 nM (sheet 'Lestaurtinib' of Supplementary Table 1),run:Lestaurtinib_02765_R3,Plate:MR026
# [17] = compound concentrations:100 nM and 1000 nM (sheet 'Lestaurtinib' of Supplementary Table 1),run:Lestaurtinib_02768_R2,Plate:MR028
# [18] = compound concentrations:100 nM and 1000 nM (sheet 'Lestaurtinib' of Supplementary Table 1),run:Lestaurtinib_02795_R3,Plate:MR022
# [19] = compound concentrations:100 nM and 1000 nM (sheet 'Lestaurtinib' of Supplementary Table 1),run:Lestaurtinib_02802_R1,Plate:MR029
# [20] = compound concentrations:100 nM and 1000 nM (sheet 'Lestaurtinib' of Supplementary Table 1),run:Lestaurtinib_03260_R1,Plate:MR033
# [21] = compound concentrations:100 nM and 1000 nM (sheet 'Lestaurtinib' of Supplementary Table 1),run:Lestaurtinib_03260_R2,Plate:MR033
substance,measurement,setting,value
Lestaurtinib,potency estimated from few doses,TNK1; [1],15.8 nM
same,potency estimated from few doses,TNK1; [2],65.4 nM
same,potency estimated from few doses,"TNK1; compound concentrations:100 nM and 1000 nM (sheet 'Lestaurtinib' of Supplementary Table 1),run:Lestaurtinib_02438_R3,Plate:MR008",71.3 nM
same,potency estimated from few doses,"TNK1; compound concentrations:100 nM and 1000 nM (sheet 'Lestaurtinib' of Supplementary Table 1),run:Lestaurtinib_02443_R3,Plate:MR009",143 nM
same,potency estimated from few doses,"TNK1; compound concentrations:100 nM and 1000 nM (sheet 'Lestaurtinib' of Supplementary Table 1),run:Lestaurtinib_02473_R2,Plate:MR010",98.6 nM
same,potency estimated from few doses,"TNK1; compound concentrations:100 nM and 1000 nM (sheet 'Lestaurtinib' of Supplementary Table 1),run:Lestaurtinib_02482_R3,Plate:MR011",222 nM
same,potency estimated from few doses,"TNK1; compound concentrations:100 nM and 1000 nM (sheet 'Lestaurtinib' of Supplementary Table 1),run:Lestaurtinib_02487_R3,Plate:MR012",81.8 nM
same,potency estimated from few doses,TNK1; [3],95.2 nM
same,potency estimated from few doses,TNK1; [4],250 nM
same,potency estimated from few doses,TNK1; [5],221 nM
same,potency estimated from few doses,TNK1; [6],208 nM
same,potency estimated from few doses,TNK1; [7],53.4 nM
same,potency estimated from few doses,"TNK1; compound concentrations:100 nM and 1000 nM (sheet 'Lestaurtinib' of Supplementary Table 1),run:Lestaurtinib_02577_R1,Plate:MR016",240 nM
same,potency estimated from few doses,TNK1; [8],209 nM
same,potency estimated from few doses,"TNK1; compound concentrations:100 nM and 1000 nM (sheet 'Lestaurtinib' of Supplementary Table 1),run:Lestaurtinib_02584_R3,Plate:MR017",220 nM
same,potency estimated from few doses,"TNK1; compound concentrations:100 nM and 1000 nM (sheet 'Lestaurtinib' of Supplementary Table 1),run:Lestaurtinib_02606_R2,Plate:MR019",45.1 nM
same,potency estimated from few doses,TNK1; [9],274 nM
same,potency estimated from few doses,TNK1; [10],219 nM
same,potency estimated from few doses,TNK1; [11],91.7 nM
same,potency estimated from few doses,TNK1; [12],256 nM
same,potency estimated from few doses,"TNK1; compound concentrations:100 nM and 1000 nM (sheet 'Lestaurtinib' of Supplementary Table 1),run:Lestaurtinib_02724_R3,Plate:MR021",60 nM
same,potency estimated from few doses,TNK1; [13],97 nM
same,potency estimated from few doses,"TNK1; compound concentrations:100 nM and 1000 nM (sheet 'Lestaurtinib' of Supplementary Table 1),run:Lestaurtinib_02752_R1,Plate:MR025",245 nM
same,potency estimated from few doses,TNK1; [14],209 nM
same,potency estimated from few doses,"TNK1; compound concentrations:100 nM and 1000 nM (sheet 'Lestaurtinib' of Supplementary Table 1),run:Lestaurtinib_02752_R3,Plate:MR025",208 nM
same,potency estimated from few doses,"TNK1; compound concentrations:100 nM and 1000 nM (sheet 'Lestaurtinib' of Supplementary Table 1),run:Lestaurtinib_02765_R1,Plate:MR026",352 nM
same,potency estimated from few doses,TNK1; [15],275 nM
same,potency estimated from few doses,TNK1; [16],357 nM
same,potency estimated from few doses,"TNK1; compound concentrations:100 nM and 1000 nM (sheet 'Lestaurtinib' of Supplementary Table 1),run:Lestaurtinib_02766_R2,Plate:MR027",20.7 nM
same,potency estimated from few doses,"TNK1; compound concentrations:100 nM and 1000 nM (sheet 'Lestaurtinib' of Supplementary Table 1),run:Lestaurtinib_02766_R3,Plate:MR027",55.7 nM
same,potency estimated from few doses,TNK1; [17],79.2 nM
same,potency estimated from few doses,"TNK1; compound concentrations:100 nM and 1000 nM (sheet 'Lestaurtinib' of Supplementary Table 1),run:Lestaurtinib_02768_R3,Plate:MR028",115 nM
same,potency estimated from few doses,TNK1; [18],213 nM
same,potency estimated from few doses,TNK1; [19],81.9 nM
same,potency estimated from few doses,"TNK1; compound concentrations:100 nM and 1000 nM (sheet 'Lestaurtinib' of Supplementary Table 1),run:Lestaurtinib_03172_R2,Plate:MR031",211 nM
same,potency estimated from few doses,"TNK1; compound concentrations:100 nM and 1000 nM (sheet 'Lestaurtinib' of Supplementary Table 1),run:Lestaurtinib_03172_R3,Plate:MR031",85.4 nM
same,potency estimated from few doses,"TNK1; compound concentrations:100 nM and 1000 nM (sheet 'Lestaurtinib' of Supplementary Table 1),run:Lestaurtinib_03252_R1,Plate:MR032",243 nM
same,potency estimated from few doses,TNK1; [20],279 nM
same,potency estimated from few doses,TNK1; [21],258 nM
same,potency estimated from few doses,"TTK; compound concentrations:100 nM and 1000 nM (sheet 'Lestaurtinib' of Supplementary Table 1),run:Lestaurtinib_02339_R1,Plate:MR001",1930 nM
same,potency estimated from few doses,"TTK; compound concentrations:100 nM and 1000 nM (sheet 'Lestaurtinib' of Supplementary Table 1),run:Lestaurtinib_02339_R2,Plate:MR001",812 nM
same,potency estimated from few doses,"TTK; compound concentrations:100 nM and 1000 nM (sheet 'Lestaurtinib' of Supplementary Table 1),run:Lestaurtinib_02364_R2,Plate:MR002",1820 nM
same,potency estimated from few doses,"TTK; compound concentrations:100 nM and 1000 nM (sheet 'Lestaurtinib' of Supplementary Table 1),run:Lestaurtinib_02364_R3,Plate:MR002",1130 nM
same,potency estimated from few doses,"TTK; compound concentrations:100 nM and 1000 nM (sheet 'Lestaurtinib' of Supplementary Table 1),run:Lestaurtinib_02367_R1,Plate:MR003",172 nM
same,potency estimated from few doses,"TTK; compound concentrations:100 nM and 1000 nM (sheet 'Lestaurtinib' of Supplementary Table 1),run:Lestaurtinib_02367_R2,Plate:MR003",2190 nM
same,potency estimated from few doses,"TTK; compound concentrations:100 nM and 1000 nM (sheet 'Lestaurtinib' of Supplementary Table 1),run:Lestaurtinib_02422_R1,Plate:MR006",786 nM
same,potency estimated from few doses,"TTK; compound concentrations:100 nM and 1000 nM (sheet 'Lestaurtinib' of Supplementary Table 1),run:Lestaurtinib_02422_R2,Plate:MR006",1690 nM
same,potency estimated from few doses,"TTK; compound concentrations:100 nM and 1000 nM (sheet 'Lestaurtinib' of Supplementary Table 1),run:Lestaurtinib_02422_R3,Plate:MR006",1630 nM
same,potency estimated from few doses,"TTK; compound concentrations:100 nM and 1000 nM (sheet 'Lestaurtinib' of Supplementary Table 1),run:Lestaurtinib_02437_R1,Plate:MR007",94.9 nM
same,potency estimated from few doses,TTK; [1],1430 nM
same,potency estimated from few doses,"TTK; compound concentrations:100 nM and 1000 nM (sheet 'Lestaurtinib' of Supplementary Table 1),run:Lestaurtinib_02438_R1,Plate:MR008",800 nM
same,potency estimated from few doses,TTK; [2],1970 nM
same,potency estimated from few doses,"TTK; compound concentrations:100 nM and 1000 nM (sheet 'Lestaurtinib' of Supplementary Table 1),run:Lestaurtinib_02443_R1,Plate:MR009",1400 nM
same,potency estimated from few doses,"TTK; compound concentrations:100 nM and 1000 nM (sheet 'Lestaurtinib' of Supplementary Table 1),run:Lestaurtinib_02473_R1,Plate:MR010",950 nM
same,potency estimated from few doses,"TTK; compound concentrations:100 nM and 1000 nM (sheet 'Lestaurtinib' of Supplementary Table 1),run:Lestaurtinib_02496_R1,Plate:MR013",1370 nM
same,potency estimated from few doses,TTK; [3],1410 nM
same,potency estimated from few doses,TTK; [4],936 nM
same,potency estimated from few doses,TTK; [5],821 nM
same,potency estimated from few doses,TTK; [6],717 nM
same,potency estimated from few doses,TTK; [7],1840 nM
same,potency estimated from few doses,"TTK; compound concentrations:100 nM and 1000 nM (sheet 'Lestaurtinib' of Supplementary Table 1),run:Lestaurtinib_02572_R3,Plate:MR015",1440 nM
same,potency estimated from few doses,TTK; [8],1700 nM
same,potency estimated from few doses,"TTK; compound concentrations:100 nM and 1000 nM (sheet 'Lestaurtinib' of Supplementary Table 1),run:Lestaurtinib_02601_R1,Plate:MR018",1370 nM
same,potency estimated from few doses,"TTK; compound concentrations:100 nM and 1000 nM (sheet 'Lestaurtinib' of Supplementary Table 1),run:Lestaurtinib_02601_R2,Plate:MR018",1620 nM
same,potency estimated from few doses,"TTK; compound concentrations:100 nM and 1000 nM (sheet 'Lestaurtinib' of Supplementary Table 1),run:Lestaurtinib_02601_R3,Plate:MR018",1610 nM
same,potency estimated from few doses,TTK; [9],1510 nM
same,potency estimated from few doses,TTK; [10],1430 nM
same,potency estimated from few doses,"TTK; compound concentrations:100 nM and 1000 nM (sheet 'Lestaurtinib' of Supplementary Table 1),run:Lestaurtinib_02624_R2,Plate:MR020",1760 nM
same,potency estimated from few doses,TTK; [11],1430 nM
same,potency estimated from few doses,TTK; [12],1210 nM
same,potency estimated from few doses,"TTK; compound concentrations:100 nM and 1000 nM (sheet 'Lestaurtinib' of Supplementary Table 1),run:Lestaurtinib_02741_R1,Plate:MR023",1340 nM
same,potency estimated from few doses,"TTK; compound concentrations:100 nM and 1000 nM (sheet 'Lestaurtinib' of Supplementary Table 1),run:Lestaurtinib_02741_R2,Plate:MR023",998 nM
same,potency estimated from few doses,TTK; [13],1150 nM
same,potency estimated from few doses,"TTK; compound concentrations:100 nM and 1000 nM (sheet 'Lestaurtinib' of Supplementary Table 1),run:Lestaurtinib_02748_R3,Plate:MR024",1440 nM
same,potency estimated from few doses,TTK; [14],1240 nM
same,potency estimated from few doses,TTK; [15],1440 nM
same,potency estimated from few doses,TTK; [16],907 nM
same,potency estimated from few doses,"TTK; compound concentrations:100 nM and 1000 nM (sheet 'Lestaurtinib' of Supplementary Table 1),run:Lestaurtinib_02768_R1,Plate:MR028",2150 nM
same,potency estimated from few doses,TTK; [17],2240 nM
same,potency estimated from few doses,"TTK; compound concentrations:100 nM and 1000 nM (sheet 'Lestaurtinib' of Supplementary Table 1),run:Lestaurtinib_02795_R1,Plate:MR022",1410 nM
same,potency estimated from few doses,TTK; [18],750 nM
same,potency estimated from few doses,TTK; [19],996 nM
same,potency estimated from few doses,"TTK; compound concentrations:100 nM and 1000 nM (sheet 'Lestaurtinib' of Supplementary Table 1),run:Lestaurtinib_02802_R2,Plate:MR029",924 nM
same,potency estimated from few doses,"TTK; compound concentrations:100 nM and 1000 nM (sheet 'Lestaurtinib' of Supplementary Table 1),run:Lestaurtinib_02802_R3,Plate:MR029",1410 nM
same,potency estimated from few doses,"TTK; compound concentrations:100 nM and 1000 nM (sheet 'Lestaurtinib' of Supplementary Table 1),run:Lestaurtinib_02896_R3,Plate:MR030",953 nM
same,potency estimated from few doses,"TTK; compound concentrations:100 nM and 1000 nM (sheet 'Lestaurtinib' of Supplementary Table 1),run:Lestaurtinib_03252_R2,Plate:MR032",1310 nM
same,potency estimated from few doses,TTK; [20],896 nM
same,potency estimated from few doses,TTK; [21],1540 nM
same,potency estimated from few doses,"TTK; compound concentrations:100 nM and 1000 nM (sheet 'Lestaurtinib' of Supplementary Table 1),run:Lestaurtinib_03260_R3,Plate:MR033",806 nM
